The record followed here is PubChem BioAssay (NCATS).

“And” between values parts separate entries of the source, which are not always exact repeats. Equal values may be shown once. Inconclusive results are not listed. The source made the active and inactive calls. Unless noted, calls come from the whole dose curve; as a rule, active = well fitted curve in the direction sought with a large enough effect; inconclusive = small, poorly fitted or top-dose-only effect, or another doubt; inactive = no such curve, though single readings can be large; an effect the other way counts as inactive or inconclusive.

Experiment [1] is described as follows: qHTS Assay for Lipid Storage Modulators (AID 1519; calls by dose curve; for activity change, negative = inhibition: % is set by controls: 0 for no effect and ±100 for the full control effect). The settings on record: Drosophila S3 cells, BODIPY lipid droplet/cell ratio, laser cytometry, cells loaded with oleic acid. Summed up: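 Cells seeded at 5,000 per well were treated with compounds over a concentration series and loaded with oleic acid (400 uM, as added). Lipid droplet fluorescence (488 nm excitation, 500-530 nm channel) was read by laser-scanning cytometry and normalized to 20 uM Triacsin C.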
A general note: qHTS replaces the single test concentration by a dilution series.

Experiment [2] deals with Ubiquitin carboxyl-terminal hydrolase 1 (Homo sapiens) (UniProt O94782). Briefly: Inhibitors of USP1/UAF1: Pilot qHTS (AID 504865).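 For activity change, negative = inhibition: rhodamine fluorescence freed from ubiquitin-rhodamine substrate followed over time; top concentration of the series differs between compounds; % is set by controls: 0 for no effect and ±100 for the full control effect.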 Note: nearly all actives have a fitted effect of over 35% in size. Note: potency is the fitted concentration of half-maximal effect. The settings on record: purified USP1/UAF1, Ub-rhodamine cleavage fluorescence; series mostly up to 114 µM. The essentials:
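Kinetic fluorescence assay: 1nM USP1/UAF1, 15 min compound preincubation, then 150nM Ub-Rho; 480/540 nm.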

Experiment [3] addresses Cytochrome P450 1A2 (Homo sapiens) (UniProt P05177). Briefly: p450-cyp1a2 (AID 410; calls by dose curve; note: potency is the fitted concentration of half-maximal effect;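 for activity change, negative = inhibition: -100% = full effect of reference inhibitor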). The following applies: recombinant CYP1A2, luciferin-ME demethylation, luminescence; series mostly up to 25.6 µM. Summed up:
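Read-out is luminescence from luciferin produced by CYP1A2 demethylation of Luciferin-ME (100uM, at Km). Detection reagent stopped the 60 min NADPH-dependent reaction; signals were normalized to 57 uM furafylline.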

The target in experiment [4] is Glucocorticoid receptor (Homo sapiens) (UniProt P04150). The experiment in a line: GR-GFP Redistribution (AID 450;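 active = compounds whose dose series gives a full or clear partial fitted curve of increased nuclear translocation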; note: potency is the fitted concentration of half-maximal effect). The following applies: U2OS GR-GFP nuclear translocation, laser cytometry, 2 h.
Glucocorticoid receptor (Homo sapiens), sequence (P04150 whole entry, looked up): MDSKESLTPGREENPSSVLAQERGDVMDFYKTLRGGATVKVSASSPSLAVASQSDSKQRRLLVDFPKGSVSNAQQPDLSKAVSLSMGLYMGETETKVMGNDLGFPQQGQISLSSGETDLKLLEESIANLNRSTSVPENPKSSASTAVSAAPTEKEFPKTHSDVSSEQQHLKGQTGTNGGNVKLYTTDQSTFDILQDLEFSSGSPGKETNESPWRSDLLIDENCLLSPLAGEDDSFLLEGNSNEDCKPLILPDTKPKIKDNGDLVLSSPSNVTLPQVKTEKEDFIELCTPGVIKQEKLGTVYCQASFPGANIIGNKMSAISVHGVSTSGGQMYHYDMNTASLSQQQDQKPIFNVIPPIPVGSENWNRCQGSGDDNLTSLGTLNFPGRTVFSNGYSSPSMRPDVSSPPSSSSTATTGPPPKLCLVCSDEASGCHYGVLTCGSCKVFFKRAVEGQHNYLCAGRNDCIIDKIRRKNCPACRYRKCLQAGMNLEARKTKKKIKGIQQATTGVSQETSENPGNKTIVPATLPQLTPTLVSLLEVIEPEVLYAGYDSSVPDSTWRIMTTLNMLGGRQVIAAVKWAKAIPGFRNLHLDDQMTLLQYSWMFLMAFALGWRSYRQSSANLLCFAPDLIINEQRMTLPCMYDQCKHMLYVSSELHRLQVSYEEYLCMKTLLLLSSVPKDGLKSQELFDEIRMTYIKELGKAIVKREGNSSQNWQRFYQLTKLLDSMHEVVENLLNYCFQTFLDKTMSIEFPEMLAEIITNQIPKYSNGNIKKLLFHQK
The target is the same in experiment [5]. The experiment in a line: GR-EFC Redistribution (AID 451; calls by dose curve; note: potency is the fitted concentration of half-maximal effect). The settings on record: CHO-K1 GR-EFC translocation, beta-gal luminescence, 2 h. Summed up:
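CHO-K1 cells stably expressing nuclear-localized β-gal enzyme acceptor and GR fused C-terminally to the enzyme donor fragment; ligand-driven nuclear translocation restores β-gal by complementation. Compounds titrated up to 46 uM final, 2 h at 37 °C; luminescence read.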

Experiment [6] deals with Mitogen-activated protein kinase 10 (Mus musculus) (UniProt Q61831). Briefly: JNK3 AlphaScreen Assay (AID 530; active = well fitted curve in either direction with a large enough effect, not every such curve was filed as active;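 note: kinase came from lysate of stimulated human HepG2 cells; signal reports phosphorylation of biotinylated GST-cJun 1-79 at Ser73 with 10 µM ATP; % is set by controls: 0 for no effect and ±100 for the full control effect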). The following applies: JNK3 lysate, c-Jun phosphorylation; series mostly up to 57.1 µM. The essentials:
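Biotinylated GST-cJun(1-79) served as substrate for JNK3 in HepG2 lysates stimulated with IL-1beta and TNF-alpha. ATP was 10 uM final, pH 7.6. Ser73 phosphorylation was quantified by AlphaScreen (680 nm excitation).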
(In Alpha technology, singlet oxygen from a donor bead excites a nearby acceptor bead.)

Experiment [7] addresses 3',5'-cyclic-AMP phosphodiesterase 4B (Homo sapiens) (UniProt Q07343). The experiment in a line: qHTS Assay for Inhibitors of PDE-IV (AID 607; active = well fitted activation curve with a large enough effect in the main read-out, with a control signal flat, not every such curve was filed as active; note: % of control where 0% means no effect). The settings on record: HEK293 ACTOne CNG channel cells, membrane potential fluorescence; series mostly up to 22.9 µM. Summed up: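 The readout is membrane depolarisation from a cAMP-sensing CNG channel, detected with a potential dye at ex 535/em 590. Cells were HEK293-derived (endogenous PDE-IV) at 1000 cells/well, titrated up to 22.9 uM final.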

The target in experiment [8] is Cytochrome P450 3A4 (Homo sapiens) (UniProt P08684). Briefly: qHTS Assay for Inhibitors and Substrates of Cytochrome P450 3A4 (AID 884). Note: % is set by controls: 0 for no effect and ±100 for the full control effect; nearly all actives have a fitted effect of over 50% in size. The following applies: recombinant CYP3A4, Luciferin-PPXE luminescence; series mostly up to 57.1 µM. The essentials:
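Luminescent readout of luciferin produced by CYP3A4 (20 nM) dealkylation of Luciferin-PPXE, 25 uM (its KM). NADPH-driven reaction ran 60 min at RT after 10 min compound preincubation; data scaled to 57 uM ketoconazole as 100% inhibition.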

The target in experiment [9] is Luciferin 4-monooxygenase (Photinus pyralis) (UniProt P08659). The experiment in a line: Biochemical firefly luciferase enzyme assay for NPC (AID 624030).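 Note: purified P. pyralis luciferase at 10 nM with luciferin and ATP substrate; 0% = DMSO and -100% = full luciferase inhibition by PTC124 control; nearly all actives have a fitted effect of over 70% in size.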 The settings on record: purified P. pyralis luciferase, luminescence, 5 min; series mostly up to 58.6 µM. Summed up: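 Counter-screen for direct inhibition of the luciferase enzyme by approved-drug library compounds, run at 10 nM enzyme in 50 mM Tris acetate (final). Luminescence was read within 5 min of enzyme-buffer addition and normalized to PTC124 versus DMSO (0%).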
Luciferin 4-monooxygenase (Photinus pyralis), sequence (P08659 whole entry, looked up): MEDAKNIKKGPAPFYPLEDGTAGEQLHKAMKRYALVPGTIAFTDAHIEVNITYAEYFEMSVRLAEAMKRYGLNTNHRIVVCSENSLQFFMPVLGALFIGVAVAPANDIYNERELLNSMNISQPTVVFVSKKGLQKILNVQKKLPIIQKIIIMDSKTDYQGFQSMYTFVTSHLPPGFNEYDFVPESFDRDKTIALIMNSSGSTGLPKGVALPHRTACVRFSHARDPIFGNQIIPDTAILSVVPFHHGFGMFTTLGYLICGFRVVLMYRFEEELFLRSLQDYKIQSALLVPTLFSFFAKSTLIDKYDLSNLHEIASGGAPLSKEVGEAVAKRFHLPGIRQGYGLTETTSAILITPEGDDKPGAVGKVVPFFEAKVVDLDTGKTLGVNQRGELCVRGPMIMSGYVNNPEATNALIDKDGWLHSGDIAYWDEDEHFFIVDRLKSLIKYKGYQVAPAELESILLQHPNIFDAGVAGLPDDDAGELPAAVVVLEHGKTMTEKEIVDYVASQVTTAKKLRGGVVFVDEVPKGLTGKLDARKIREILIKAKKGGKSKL

Experiment [10] is described as follows: qHTS profiling for inhibitors of Plasmodium falciparum proliferation (AID 504749).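 For activity, negative = inhibition: 0% = DMSO vehicle and full inhibition = artemisinin control.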 For all read-outs here: nearly all actives have a fitted effect of over 60% in size. Note: potency is the fitted concentration of half-maximal effect. The settings on record: P. falciparum in erythrocytes, SYBR Green DNA, 72 h; for activity, negative = inhibition: at 28.7 µM (top of the series). The essentials: (§1)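 Fluorescence of SYBR Green-bound parasite DNA, read at 485/535 nm, served as the growth measure. Infected erythrocytes were cultured with compound 72 h; artemisinin (0.29 uM) and DMSO wells defined the normalization range.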

Another experiment concerns ATS189. The description is as above. The settings on record: P. falciparum in erythrocytes, SYBR Green DNA, 72 h; series mostly up to 28.7 µM. Summed up: as §1
The next experiment concerns DFO2036. The experiment is described as above. The following applies: P. falciparum in erythrocytes, SYBR Green DNA, 72 h; series mostly up to 28.7 µM. The essentials: as §1
The nature of experiment [11]: Stat Signaling Pathway (AID 446; active = well fitted curve in either direction with a large enough effect, not every such curve was filed as active;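 note: ME-180 cervical cancer cells given 40 pM IL-6 alongside compound; SIE-controlled beta-lactamase reporter measured as 460/530 nm FRET emission ratio; % is set by controls: 0 for no effect and ±100 for the full control effect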). The following applies: ME-180 (cervical carcinoma) SIE beta-lactamase reporter, IL-6 stimulated, 5 h; series mostly up to 17.2 µM. Summed up: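 Emission at 460 and 530 nm (excitation 405 nm) reports SIE-controlled beta-lactamase in ME-180 cells. Cells received compound with 40 pM IL-6 for 5 hrs at 37 C; data scaled between 300 pM IL-6 and 125 nM JAK-inhibitor controls.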

For experiment [12], the target named is Cytochrome P450 3A4 (Homo sapiens) (UniProt P08684). Briefly: qHTS Assay for Activators of Cytochrome P450 3A4 (AID 885). Note: nearly all actives have a fitted effect of over 65% in size. The settings on record: recombinant CYP3A4, Luciferin-PPXE luminescence, 60 min; series mostly up to 57.1 µM. Summed up:
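Activators are scored by enhanced luminescence from CYP3A4 conversion of luciferin-PPXE (25uM, equal to KM) to luciferin, after 60 min at RT with an NADPH-regenerating system.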

Experiment [13] in a line: Confirmation and Secondary Assay for Modulators of Hemoglobin Beta Chain Splicing at IVS2 654 locus (AID 910).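 Note: per-well total GFP intensity by laser scanning cytometry after 2-day treatment; % of control where 0% means no effect.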 The settings on record: HeLa EGFP-654 splicing reporter, GFP fluorescence, 48 h; series mostly up to 46.1 µM. The essentials:
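HeLa cells stably carrying EGFP interrupted by mutant beta-globin IVS2-654 intron (CMV-driven) were treated with compound for 2 days at 37C; corrected splicing was scored as total peak GFP intensity per well (488 nm excitation, 500-520 nm emission).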

Experiment [14] can be described thus: Confirmation and Secondary Assay for Modulators of Hemoglobin Beta Chain Splicing at IVS2 705 locus (AID 930). Note: % of control where 0% means no effect. The settings on record: HeLa EGFP-705 splicing reporter, GFP fluorescence, 48 h; series mostly up to 46.1 µM. The essentials: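 HeLa cells stably carrying EGFP interrupted by mutant beta-globin IVS2-705 intron (CMV-driven) were seeded at 500 cells/well, treated next day with compound for 2 days at 37C; corrected splicing restores EGFP, read as total peak GFP intensity per well.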

[15] abbreviates: measured here: cell count channel max response.
[16] abbreviates: measured here: lipid channel max response.

Cytochrome P450 3A4 (Homo sapiens), sequence (P08684 whole entry, looked up): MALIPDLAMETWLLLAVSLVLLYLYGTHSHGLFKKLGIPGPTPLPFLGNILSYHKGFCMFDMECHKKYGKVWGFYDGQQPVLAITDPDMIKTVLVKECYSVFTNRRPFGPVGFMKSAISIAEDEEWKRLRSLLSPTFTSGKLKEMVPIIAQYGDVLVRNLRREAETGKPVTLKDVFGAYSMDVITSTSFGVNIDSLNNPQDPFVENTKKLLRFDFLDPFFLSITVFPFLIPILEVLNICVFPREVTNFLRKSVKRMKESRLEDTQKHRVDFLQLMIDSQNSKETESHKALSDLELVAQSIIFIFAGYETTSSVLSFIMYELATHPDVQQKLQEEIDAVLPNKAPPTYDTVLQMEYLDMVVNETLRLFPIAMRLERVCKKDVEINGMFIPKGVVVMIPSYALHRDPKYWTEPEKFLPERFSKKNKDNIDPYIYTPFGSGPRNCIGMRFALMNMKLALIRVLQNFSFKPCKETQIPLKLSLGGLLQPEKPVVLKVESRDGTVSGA
Ubiquitin carboxyl-terminal hydrolase 1 (Homo sapiens), sequence (O94782 whole entry, looked up): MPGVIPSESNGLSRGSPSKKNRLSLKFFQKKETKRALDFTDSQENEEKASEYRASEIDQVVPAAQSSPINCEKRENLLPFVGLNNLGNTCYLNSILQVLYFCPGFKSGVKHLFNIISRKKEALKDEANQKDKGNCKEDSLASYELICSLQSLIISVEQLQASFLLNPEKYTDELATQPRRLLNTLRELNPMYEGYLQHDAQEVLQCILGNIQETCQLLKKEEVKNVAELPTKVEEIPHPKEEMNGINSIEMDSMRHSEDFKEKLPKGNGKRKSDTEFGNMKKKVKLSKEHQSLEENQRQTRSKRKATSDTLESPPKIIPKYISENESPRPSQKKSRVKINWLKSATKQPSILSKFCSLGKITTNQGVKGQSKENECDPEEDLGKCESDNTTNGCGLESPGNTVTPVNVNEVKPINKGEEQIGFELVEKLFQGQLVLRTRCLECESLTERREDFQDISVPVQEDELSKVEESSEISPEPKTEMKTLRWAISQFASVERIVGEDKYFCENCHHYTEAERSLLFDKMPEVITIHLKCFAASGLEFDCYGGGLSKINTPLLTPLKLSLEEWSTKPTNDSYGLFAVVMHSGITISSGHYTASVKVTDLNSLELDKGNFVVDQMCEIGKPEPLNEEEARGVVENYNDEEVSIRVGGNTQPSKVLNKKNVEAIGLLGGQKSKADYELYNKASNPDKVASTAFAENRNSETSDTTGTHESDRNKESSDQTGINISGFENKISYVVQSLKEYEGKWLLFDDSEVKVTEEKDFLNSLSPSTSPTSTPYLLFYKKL
3',5'-cyclic-AMP phosphodiesterase 4B (Homo sapiens), sequence (Q07343 whole entry, looked up): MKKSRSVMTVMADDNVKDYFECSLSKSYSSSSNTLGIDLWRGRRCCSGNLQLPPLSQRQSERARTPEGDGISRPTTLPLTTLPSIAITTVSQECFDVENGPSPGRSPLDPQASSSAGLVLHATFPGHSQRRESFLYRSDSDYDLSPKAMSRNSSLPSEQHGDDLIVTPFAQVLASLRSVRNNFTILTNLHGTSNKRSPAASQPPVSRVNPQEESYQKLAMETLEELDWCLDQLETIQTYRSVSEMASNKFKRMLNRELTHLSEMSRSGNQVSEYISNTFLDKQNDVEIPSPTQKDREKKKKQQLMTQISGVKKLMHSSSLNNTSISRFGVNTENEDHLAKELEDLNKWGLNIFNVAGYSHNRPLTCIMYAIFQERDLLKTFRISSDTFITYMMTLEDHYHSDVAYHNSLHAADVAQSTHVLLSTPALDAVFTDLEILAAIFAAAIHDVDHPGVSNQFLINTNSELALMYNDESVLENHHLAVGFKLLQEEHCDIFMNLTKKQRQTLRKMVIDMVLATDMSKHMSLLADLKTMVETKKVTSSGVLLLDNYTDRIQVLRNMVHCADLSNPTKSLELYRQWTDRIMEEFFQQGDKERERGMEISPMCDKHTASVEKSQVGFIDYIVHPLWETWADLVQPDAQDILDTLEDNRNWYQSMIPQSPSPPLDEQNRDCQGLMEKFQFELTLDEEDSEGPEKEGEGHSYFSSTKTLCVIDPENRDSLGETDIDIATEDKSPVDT
Cytochrome P450 1A2 (Homo sapiens), sequence (P05177 whole entry, looked up): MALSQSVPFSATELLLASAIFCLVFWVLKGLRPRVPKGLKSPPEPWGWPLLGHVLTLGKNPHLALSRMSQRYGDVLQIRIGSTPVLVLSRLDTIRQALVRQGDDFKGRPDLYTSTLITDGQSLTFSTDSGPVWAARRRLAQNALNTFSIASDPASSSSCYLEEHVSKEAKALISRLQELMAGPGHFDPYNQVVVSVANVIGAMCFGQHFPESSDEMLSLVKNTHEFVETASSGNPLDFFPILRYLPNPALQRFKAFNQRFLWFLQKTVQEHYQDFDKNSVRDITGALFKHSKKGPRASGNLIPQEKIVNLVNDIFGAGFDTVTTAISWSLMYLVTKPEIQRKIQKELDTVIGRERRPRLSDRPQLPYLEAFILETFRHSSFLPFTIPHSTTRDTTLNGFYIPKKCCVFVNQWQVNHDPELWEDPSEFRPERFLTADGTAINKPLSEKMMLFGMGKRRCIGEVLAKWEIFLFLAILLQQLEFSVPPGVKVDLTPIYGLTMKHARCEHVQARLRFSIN

For the compound `C=C[C@H]1CN2CCC1C[C@@H]2C(O)c1ccnc2ccccc12` (some centres not stated), in [1] (at 57.5 µM (top of the series)), the activity change, negative = inhibition is 7.24% (inactive). Moreover, the max response in experiment [1] (setting [15]) was found to be 20.2%; in [1] (setting [16]) it was 27.5%. Further, the Potency result in [2] was “inactive”.

For `c1cncc([C@H]2CCCCN2)c1`, the Potency in experiment [3] is 0.1 µM (active); in [4] it was > 46 µM (inactive); in [5], > 46 µM (inactive). Moreover, in [6], the compound was classed as inactive. For the same compound, the Potency entry in experiment [7] and in experiment [8] was “inactive” throughout. In addition, in experiment [1] (at 57.5 µM (top of the series)), the activity change, negative = inhibition was 0.698% (inactive). Besides, the max response in [1] (setting [15]) stood at 18.4%; in [1] (setting [16]), 19.6%.

Turning to `C[N+]1=Cc2cc3c(cc2CC1)OCO3`, the Potency entry in [3], in experiment [7] and in [8] was “inactive” throughout. Moreover, the Potency in experiment [4] and in experiment [5] was > 46 µM (inactive) each time. In experiment [6], the call was inactive. Also, in [1] (at 57.5 µM (top of the series)), the activity change, negative = inhibition is 4.74% (inactive). Moreover, the figures for the max response in [1] (setting [15]) and in experiment [1] (setting [16]) were 15.4% and 22.1%, respectively.

On to `COc1cc2c(c(OC)c1OC)-c1ccc(O)c(=O)cc1[C@@H](NC(C)=O)CC2`, for which the Potency result in experiment [3] and in [8] was “inactive” each time. Besides, the Potency in [4] and in experiment [5] was > 46 µM (inactive) throughout. Besides, the outcome in [6] was inactive. Moreover, in experiment [1] (at 57.5 µM (top of the series)), the activity change, negative = inhibition is 3.54% (inactive). The max response in [1] (setting [15]) was determined as 16.1%; in experiment [1] (setting [16]) it was 20.6%.

As to `COc1cc(N)c(Cl)cc1C(=O)N[C@@H]1CN2CCC1CC2`, the Potency result (in [3]; in experiment [7]; in experiment [9]; in the experiment on ATS189; with DFO2036) was “inactive” throughout. The Potency in experiment [4] and in experiment [5] was > 46 µM (inactive) throughout. Further, the activity change, negative = inhibition in experiment [1] (at 57.5 µM (top of the series)) was 7.47% (inactive). The max response in [1] (setting [15]) was determined as 3.73%; in experiment [1] (setting [16]) it was 7.11%. Further, the figures for the activity, negative = inhibition in [10] (parasite line A) and in experiment [10] (parasite line B) were -0.396% (inactive) and 5.5% (inactive), respectively.

Regarding `CN1[C@@H]2CC(OC(=O)[C@H](CO)c3ccccc3)C[C@@H]1[C@H]1O[C@H]12` (some centres not stated), the activity change, negative = inhibition in experiment [1] (at 57.5 µM (top of the series)) was 4.98% (inactive). Moreover, the figures for the max response in experiment [1] (setting [15]) and in experiment [1] (setting [16]) were -8.42% and -4.12%, respectively. For the same compound, the Potency entry in experiment [2] is “inactive”.

As for `CC(CCC(=O)O)C1CCC2C3CC[C@H]4CC(O)CC[C@@]4(C)C3CC[C@@]12C` (some centres not stated), in experiment [1] (at 57.5 µM (top of the series)), the activity change, negative = inhibition was -0.0455% (inactive). The max response in experiment [1] (setting [15]) stood at 5.89%; in [1] (setting [16]) it was 10.6%. In addition, in [2], the Potency was 79.4 µM (active).

For `O=C1C=C2C=C[C@H]3C[C@@]2(O1)[C@H]1CCCCN31`, the Potency entry in [3], in experiment [7] and in experiment [2] was “inactive” each time. Also, the outcome in experiment [11] and in [6] was inactive. In addition, the Potency in experiment [4] is > 20.6 µM (inactive) and > 46 µM (inactive); in [5], > 20.6 µM (inactive) and > 46 µM (inactive). In [1] (at 25.7 µM (top of the series)), the activity change, negative = inhibition is -1.11% (inactive). In addition, the max response is -16.7% in [1] (setting [15]) and -17.3% in experiment [1] (setting [16]).

As to `O=C1C=C2C=CC3C[C@@]2(O1)C1CCCCN31` (some centres not stated), the Potency result in experiment [12], in experiment [13], in [14], in experiment [2] and in experiment [9] was “inactive” throughout. In experiment [1] (at 57.5 µM (top of the series)), the activity change, negative = inhibition was 4.29% (inactive). The results for the max response in experiment [1] (setting [15]) and in [1] (setting [16]) were 5.82% and 10.8%, respectively. The Potency in experiment [10] (parasite line A) was 11.2 µM (active); in experiment [10] (parasite line B) it was 8.91 µM (active); with ATS189 it was 11.2 µM (active); with DFO2036, 12.6 µM (active).
